In all, about 2,900 compounds were measured (“NF-kB SEAP reporter activity, fold change vs agonist alone”: median about 0.99, highest 2% from about 2.6 on). This excerpt belongs to a sample that is enriched for the highest values.
Columns and labels:
RAW-Dual [1] = test: NF-kB SEAP reporter activity, fold change vs agonist alone; higher = enhanced NF-kB activity
In short: (§1)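 RAW-Dual macrophages (50,000 cells/well in DMEM, 384-well plates) received 50 nL of library stock by pin tool, then a PRR agonist 1 h later, and were kept at 37 °C, 5% CO2. After 20 hours, supernatant was read for IRF by QuantiLuc luminescence and for NF-κB by QuantiBlue absorbance at 620 nm. Reporter activity is fold change over agonist-alone wells. Cytotoxic wells had IncuCyte confluency below 70% of agonist controls in both mask sets.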

RAW-Dual [2] = test: NF-kB SEAP reporter activity, fold change vs agonist alone; cytotoxicity flag (confluency mask): not cytotoxic; higher = enhanced NF-kB activity
In short: as §1

RAW-Dual [3] = test: NF-kB SEAP reporter activity, fold change vs agonist alone; cytotoxicity flag (confluency mask): cytotoxic (confluency <70% of control); higher = enhanced NF-kB activity
In short: as §1

[4] = library stock concentration (final ~1000-fold dilution): 10 mM, cytotoxicity flag (confluency mask): not cytotoxic, agonist: Imiquimod (TLR7) […]
[5] = library stock concentration (final ~1000-fold dilution): 10 mM, cytotoxicity flag (confluency mask): not cytotoxic, agonist: MPLA (TLR4) […]
[6] = agonist: ODN 1826 (TLR9) 0.5 ug/mL
[7] = agonist: Pam2CSK4 (TLR2/6) 0.1 ug/mL
[8] = agonist: Pam3CSK4 (TLR2/1) 0.1 ug/mL
[9] = library stock concentration (final ~1000-fold dilution): 10 mM, cytotoxicity flag (confluency mask): cytotoxic (confluency <70% of control), agonist: Imiquimod (TLR7) […]
[10] = library stock concentration (final ~1000-fold dilution): 10 mM, cytotoxicity flag (confluency mask): cytotoxic (confluency <70% of control), agonist: MPLA (TLR4) […]

## CC(=O)OC1(C(C)=O)CCC2C3C=C(C)C4=CC(=O)CCC4(C)C3CCC21C (stereo not given)
RAW-Dual [1]; [4]
  NF-kB SEAP reporter activity: 1.21
RAW-Dual [1]; [5]
  NF-kB SEAP reporter activity: 1.14

## CC(=O)OC1(C(C)=O)CCC2C3C=C(C)C4=CC(=O)CCC4(C)C3CCC21C (stereo not given) (library stock concentration (final ~1000-fold dilution): 10 mM)
RAW-Dual [2]; agonist: LPS (TLR4) 0.1 ug/mL
  NF-kB SEAP reporter activity: 0.908
RAW-Dual [2]; [6]
  NF-kB SEAP reporter activity: 1.22
RAW-Dual [2]; [7]
  NF-kB SEAP reporter activity: 1.13
RAW-Dual [2]; [8]
  NF-kB SEAP reporter activity: 1.27

## O=C(NC1=CC(=O)[C@@H]2O[C@@H]2[C@@H]1O)c1ccccc1O (library stock concentration (final ~1000-fold dilution): 10 mM)
RAW-Dual [2]; agonist: LPS (TLR4) 0.1 ug/mL
  NF-kB SEAP reporter activity: 0.954
RAW-Dual [2]; [6]
  NF-kB SEAP reporter activity: 0.718
RAW-Dual [2]; [7]
  NF-kB SEAP reporter activity: 0.356
RAW-Dual [2]; [8]
  NF-kB SEAP reporter activity: 0.314

## O=C(NC1=CC(=O)[C@@H]2O[C@@H]2[C@@H]1O)c1ccccc1O
RAW-Dual [1]; [4]
  NF-kB SEAP reporter activity: 0.849
RAW-Dual [1]; [5]
  NF-kB SEAP reporter activity: 0.949

## CS(=O)(=O)O.O=C(OC1CC2CC3CC(C1)N2CC3=O)c1c[nH]c2ccccc12 (stereo not given) (library stock concentration (final ~1000-fold dilution): 10 mM)
RAW-Dual [2]; agonist: LPS (TLR4) 0.1 ug/mL
  NF-kB SEAP reporter activity: 0.646
RAW-Dual [2]; [6]
  NF-kB SEAP reporter activity: 0.571
RAW-Dual [2]; [7]
  NF-kB SEAP reporter activity: 0.906
RAW-Dual [2]; [8]
  NF-kB SEAP reporter activity: 0.497

## CS(=O)(=O)O.O=C(OC1CC2CC3CC(C1)N2CC3=O)c1c[nH]c2ccccc12 (stereo not given)
RAW-Dual [1]; [4]
  NF-kB SEAP reporter activity: 0.712
RAW-Dual [1]; [5]
  NF-kB SEAP reporter activity: 0.75

## CCNC(=O)C#Cc1ccc2c(c1)NC(=O)/C2=C(\Nc1ccc(CN(C)C)cc1)c1ccccc1 (library stock concentration (final ~1000-fold dilution): 10 mM)
RAW-Dual [3]; agonist: LPS (TLR4) 0.1 ug/mL
  NF-kB SEAP reporter activity: 0.241
RAW-Dual [3]; [6]
  NF-kB SEAP reporter activity: 0.173
RAW-Dual [3]; [7]
  NF-kB SEAP reporter activity: 0.074
RAW-Dual [3]; [8]
  NF-kB SEAP reporter activity: 0.121

## CCNC(=O)C#Cc1ccc2c(c1)NC(=O)/C2=C(\Nc1ccc(CN(C)C)cc1)c1ccccc1
RAW-Dual [1]; [9]
  NF-kB SEAP reporter activity: 0.134
RAW-Dual [1]; [10]
  NF-kB SEAP reporter activity: 0.297

## CCN(CC)CCOc1ccc(Nc2ncc3cc(-c4c(Cl)cccc4Cl)c(=O)n(C)c3n2)cc1 (library stock concentration (final ~1000-fold dilution): 10 mM)
RAW-Dual [3]; agonist: LPS (TLR4) 0.1 ug/mL
  NF-kB SEAP reporter activity: 0.238
RAW-Dual [3]; [6]
  NF-kB SEAP reporter activity: 0.236
RAW-Dual [3]; [7]
  NF-kB SEAP reporter activity: 0.0747
RAW-Dual [3]; [8]
  NF-kB SEAP reporter activity: 0.145

## CCN(CC)CCOc1ccc(Nc2ncc3cc(-c4c(Cl)cccc4Cl)c(=O)n(C)c3n2)cc1
RAW-Dual [1]; [9]
  NF-kB SEAP reporter activity: 0.492
RAW-Dual [1]; [10]
  NF-kB SEAP reporter activity: 0.332

## Cc1cnc(Nc2ccc(N3CCN(C)CC3)cc2)nc1Nc1cccc(S(=O)(=O)NC(C)(C)C)c1
RAW-Dual [1]; [4]
  NF-kB SEAP reporter activity: 1.01
RAW-Dual [1]; [5]
  NF-kB SEAP reporter activity: 0.945

## C=CC(=O)Nc1cccc(Sc2nc(Nc3ccc(N4CCN(C)CC4)cc3)ncc2Cl)c1
RAW-Dual [1]; [4]
  NF-kB SEAP reporter activity: 0.33
RAW-Dual [1]; [5]
  NF-kB SEAP reporter activity: 0.408

## C=CC(=O)Nc1cccc(Nc2nc(Nc3ccc(OCCOC)cc3)ncc2F)c1
RAW-Dual [1]; [4]
  NF-kB SEAP reporter activity: 1.11
RAW-Dual [1]; [5]
  NF-kB SEAP reporter activity: 1.69

## Cc1cnc(Nc2ccc(OCCN3CCCC3)cc2)nc1Nc1cccc(S(=O)(=O)NC(C)(C)C)c1 (library stock concentration (final ~1000-fold dilution): 10 mM)
RAW-Dual [3]; agonist: LPS (TLR4) 0.1 ug/mL
  NF-kB SEAP reporter activity: 4.34
RAW-Dual [3]; [6]
  NF-kB SEAP reporter activity: 1.22
RAW-Dual [3]; [7]
  NF-kB SEAP reporter activity: 2.05
RAW-Dual [3]; [8]
  NF-kB SEAP reporter activity: 3.55

## Cc1cnc(Nc2ccc(N3CCN(C)CC3)cc2)nc1Nc1cccc(S(=O)(=O)NC(C)(C)C)c1 (library stock concentration (final ~1000-fold dilution): 10 mM)
RAW-Dual [2]; agonist: LPS (TLR4) 0.1 ug/mL
  NF-kB SEAP reporter activity: 7
RAW-Dual [2]; [6]
  NF-kB SEAP reporter activity: 0.913
RAW-Dual [2]; [7]
  NF-kB SEAP reporter activity: 2.15
RAW-Dual [2]; [8]
  NF-kB SEAP reporter activity: 0.84

## C=CCn1c(=O)c2cnc(Nc3ccc(N4CCN(C)CC4)cc3)nc2n1-c1cccc(C(C)(C)O)n1 (library stock concentration (final ~1000-fold dilution): 10 mM)
RAW-Dual [3]; agonist: LPS (TLR4) 0.1 ug/mL
  NF-kB SEAP reporter activity: 0.933
RAW-Dual [3]; [6]
  NF-kB SEAP reporter activity: 0.203
RAW-Dual [3]; [7]
  NF-kB SEAP reporter activity: 0.914
RAW-Dual [3]; [8]
  NF-kB SEAP reporter activity: 1.07

## C=CC(=O)Nc1cccc(Nc2nc(Nc3ccc(OCCOC)cc3)ncc2F)c1 (library stock concentration (final ~1000-fold dilution): 10 mM)
RAW-Dual [2]; agonist: LPS (TLR4) 0.1 ug/mL
  NF-kB SEAP reporter activity: 1.12
RAW-Dual [2]; [6]
  NF-kB SEAP reporter activity: 0.8
RAW-Dual [2]; [7]
  NF-kB SEAP reporter activity: 0.545
RAW-Dual [2]; [8]
  NF-kB SEAP reporter activity: 0.672

## C=CC(=O)Nc1cccc(Sc2nc(Nc3ccc(N4CCN(C)CC4)cc3)ncc2Cl)c1 (library stock concentration (final ~1000-fold dilution): 10 mM)
RAW-Dual [2]; agonist: LPS (TLR4) 0.1 ug/mL
  NF-kB SEAP reporter activity: 0.254
RAW-Dual [2]; [6]
  NF-kB SEAP reporter activity: 0.205
RAW-Dual [2]; [7]
  NF-kB SEAP reporter activity: 0.0814
RAW-Dual [2]; [8]
  NF-kB SEAP reporter activity: 0.268

## C=CCn1c(=O)c2cnc(Nc3ccc(N4CCN(C)CC4)cc3)nc2n1-c1cccc(C(C)(C)O)n1
RAW-Dual [1]; [9]
  NF-kB SEAP reporter activity: 1.14
RAW-Dual [1]; [10]
  NF-kB SEAP reporter activity: 0.798

## Cc1cnc(Nc2ccc(OCCN3CCCC3)cc2)nc1Nc1cccc(S(=O)(=O)NC(C)(C)C)c1
RAW-Dual [1]; [9]
  NF-kB SEAP reporter activity: 3.13
RAW-Dual [1]; [10]
  NF-kB SEAP reporter activity: 2.73

## c1ccc(C(c2ccccc2)N2CCN(Cc3ccc4c(c3)OCO4)CC2)cc1 (library stock concentration (final ~1000-fold dilution): 10 mM)
RAW-Dual [2]; agonist: LPS (TLR4) 0.1 ug/mL
  NF-kB SEAP reporter activity: 0.717
RAW-Dual [2]; [6]
  NF-kB SEAP reporter activity: 0.728
RAW-Dual [2]; [7]
  NF-kB SEAP reporter activity: 1.38
RAW-Dual [2]; [8]
  NF-kB SEAP reporter activity: 0.699

## c1ccc(C(c2ccccc2)N2CCN(Cc3ccc4c(c3)OCO4)CC2)cc1
RAW-Dual [1]; [4]
  NF-kB SEAP reporter activity: 1.19
RAW-Dual [1]; [5]
  NF-kB SEAP reporter activity: 0.686

## O=c1ncnc2[nH][nH]cc1-2 (library stock concentration (final ~1000-fold dilution): 10 mM)
RAW-Dual [2]; agonist: LPS (TLR4) 0.1 ug/mL
  NF-kB SEAP reporter activity: 0.941
RAW-Dual [2]; [6]
  NF-kB SEAP reporter activity: 1.03
RAW-Dual [2]; [7]
  NF-kB SEAP reporter activity: 1.06
RAW-Dual [2]; [8]
  NF-kB SEAP reporter activity: 1.16

## O=c1ncnc2[nH][nH]cc1-2
RAW-Dual [1]; [4]
  NF-kB SEAP reporter activity: 0.925
RAW-Dual [1]; [5]
  NF-kB SEAP reporter activity: 1.08

## C=C(C)C1CCC2(C)CCC3(C)C(CCC4C5(C)CCC(O)C(C)(C)C5CCC43C)C12 (stereo not given)
RAW-Dual [1]; library stock concentration (final ~1000-fold dilution): 2 mM, cytotoxicity flag (confluency mask): not cytotoxic, agonist: Imiquimod (TLR7) […]
  NF-kB SEAP reporter activity: 1
RAW-Dual [1]; library stock concentration (final ~1000-fold dilution): 2 mM, cytotoxicity flag (confluency mask): not cytotoxic, agonist: MPLA (TLR4) […]
  NF-kB SEAP reporter activity: 1.05

## C=C(C)C1CCC2(C)CCC3(C)C(CCC4C5(C)CCC(O)C(C)(C)C5CCC43C)C12 (stereo not given) (library stock concentration (final ~1000-fold dilution): 2 mM)
RAW-Dual [2]; agonist: LPS (TLR4) 0.1 ug/mL
  NF-kB SEAP reporter activity: 1.25
RAW-Dual [2]; [6]
  NF-kB SEAP reporter activity: 0.949
RAW-Dual [2]; [7]
  NF-kB SEAP reporter activity: 1.06
RAW-Dual [2]; [8]
  NF-kB SEAP reporter activity: 0.917

## CC(C)COCC(CN(Cc1ccccc1)c1ccccc1)N1CCCC1.Cl.O (stereo not given)
RAW-Dual [1]; [9]
  NF-kB SEAP reporter activity: 0.745
RAW-Dual [1]; [10]
  NF-kB SEAP reporter activity: 1.24

— the supplement of paper PMC10037445
